Records with an inconclusive call do not appear. Activity calls are given as the source filed them. The call rests on the fitted dose curve; in most records, active means well fitted cell-killing curve with a large enough effect in the repeat runs; inconclusive means weak or mixed curves; inactive means flat fitted curve, though single readings scatter.
On the % scale 0 is the no-effect control and ±100 the full control effect.

The test in a line: qHTS assay to identify small molecule antagonists of the TGF-beta/Smad signaling pathway - cell viability counter screen (AID 1346824). Further: nearly all actives have a fitted effect of over 50% in size. Particulars: SBE-bla HEK293T viability, CellTiter-Glo luminescence; series mostly up to 76.8 µM; viability change, negative = cytotoxic: at the top concentration. The source says:
U.S. Tox21 Program National Center for Advancing Translational Sciences [NCATS] NIH Chemical Genomics Center [NCGC] U.S. Environmental Protection Agency [EPA] National Institutes of Environmental Health Sciences [NIEHS] National Toxicology Program [NTP] U.S. Food and Drug Administration [FDA] Tox21 Assay Overview: Transforming growth factor beta (TGF-beta) superfamily consists of a large number of structurally related dimeric proteins that act as hormones or local mediators in regulating a wide range of biological functions. This superfamily includes TGF-betas themselves, the bone morphogenetic proteins (BMPs) and the activins. These ligands induce oligomerization of serine/threonine receptor kinases and phosphorylate the cytoplasmic signaling molecules of Smad protein family. CellSensor SBE-bla HEK 293T cell line (Life Technologies, Carlsbad, CA), responsive to TGF-beta was used to screen Tox21 10K compound library for identification of agonists/antagonists of the Smad signaling pathway. This cell line contains a beta-lactamase reporter gene under control of the Smad binding element (SBE) stably integrated into HEK 293T cells. Also cytotoxicity of the compounds was tested in parallel by measuring the cell viability using CellTiter-Glo assay system in the same wells.
Tox21 Assay Protocol Summary: SBE-bla HEK 293T cells were dispensed at 4,000/well in 5 uL of assay medium into black wall/clear-bottom 1536-well plates using a Multidrop Combi (ThermoFisher Scientific, Waltham, MA) dispenser. After the assay plates were incubated at 37 C and 5% CO2 for an overnight, 23 nL of compounds dissolved in DMSO, positive controls or DMSO only was transferred to the assay plate by a Pintool station (Kalypsys, San Diego, CA). Compound transfer was followed by the addition of 1 uL of 0.25 ng/mL TGF-beta1 or assay buffer using two separate tips of Flying Reagent Dispenser (FRD, Aurora Discovery, San Diego, CA). The assay plates were incubated at 37 C and 5% CO2 for 5 hr. One uL of LiveBLAzer B/G FRET substrate (Life Technologies) was added using a Flying Reagent Dispenser (FRD, Aurora Discovery, San Diego, CA) and the plates were incubated at room temperature for 2 hr. Fluorescence intensity (405 nm excitation, 460 nm and 530 nm emissions) was measured using an Envision plate reader (PerkinElmer, Shelton, CT). For cytotoxicity read, 4 uL of CellTiter-Glo reagent (Promega Corporation, Madison, WI) was added to each well of the assay plates using FRD. After 30 min incubation at room temperature, the luminescence intensity was measured using ViewLux plate reader (PerkinElmer).
On the technique in general: qHTS replaces the single test concentration by a dilution series.
Regarding `COC(=O)c1c(C(F)F)nc(C(F)(F)F)c(C2=NCCS2)c1CC(C)C`, the “viability change, negative = cytotoxic” value is -9.46% (inactive). In the case of `CCC1(c2ccccc2)C(=O)NC(=O)NC1=O`, the “viability change, negative = cytotoxic” value was -0.374% (inactive). Take `Clc1cccc(N2CCNCC2)c1`: the “viability change, negative = cytotoxic” value is -0.935% [at 35.3 µM] (inactive). In the case of `CC(CCc1ccccc1)NC(C)C(O)c1ccc(O)cc1` (stereo not given) it was 4.39% [at 35.3 µM] (inactive); in that of `ClCC(Cl)(Cl)Cl`, 7.08% (inactive); in that of `CC(=O)C(Cl)Cl`, -9.13% (inactive). Regarding `CCNc1nc(NC(C)C)nc(OC)n1`, the “viability change, negative = cytotoxic” value is -0.611% (inactive).

With `CC(C(O)c1ccccc1)N(C)C/C=C/c1ccccc1` (stereo not given), the “viability change, negative = cytotoxic” value was -10.7% [at 35.3 µM] (inactive).

Consider `O=C(CCCN1CCC(n2c(=O)[nH]c3ccccc32)CC1)c1ccc(F)cc1`, for which the “viability change, negative = cytotoxic” value was -10.4% [at 35.3 µM] (inactive). In the case of `CCOP(=S)(Oc1cnc(C(C)(C)C)nc1)OC(C)C` (stereo not given) it was -6.58% (inactive). Consider `CNC(=O)N(C)c1nc2ccccc2s1`, for which the “viability change, negative = cytotoxic” value is -6.29% (inactive). In the case of `CN1C(=S)CN=C(c2ccccc2)c2cc(Cl)ccc21` it was -4.44% [at 35.3 µM] (inactive).

Take `O=C1CN2CCOC2(c2ccccc2Cl)c2cc(Cl)ccc2N1` (stereo not given): the “viability change, negative = cytotoxic” value was 4.28% [at 35.3 µM] (inactive). In the case of `COc1ncc(F)c2nc(S(=O)(=O)Nc3c(F)cccc3F)nn12` it was -2.43% [at 35.3 µM] (inactive); in that of `CNC(=O)Oc1cccc(C(C)C)c1`, 1.38% (inactive); in that of `CC(C=O)Cc1ccc2c(c1)OCO2` (stereo not given), 11.5% (inactive). Consider `COc1cc(OC)nc(NC(=O)NS(=O)(=O)c2ncccc2C(=O)N(C)C)n1`, for which the “viability change, negative = cytotoxic” value is 2.8% (inactive). In the case of `O=[N+]([O-])c1ccc(CBr)cc1` it was 11.4% (inactive); in that of `C#C[C@]1(O)C=C[C@H]2[C@@H]3CCC4=CC(=O)CC[C@@H]4[C@H]3CC[C@@]21CC`, -9.18% [at 35.3 µM] (inactive); in that of `COc1cc(C[C@@H](C)N)c(OC)cc1C`, 11.8% (inactive). In the case of `CC1=C(C(=O)Nc2ccccc2)S(=O)(=O)CCO1` it was 5.99% (inactive). In the case of `Cc1coc2c1CCC(C)C2` (stereo not given) it was -17.6% (inactive); in that of `O=C1OC(=O)C2C1C1(Cl)C(Cl)=C(Cl)C2(Cl)C1(Cl)Cl` (stereo not given), 0.412% (inactive); in that of `O=[N+]([O-])c1cccc(O)c1`, -5.61% (inactive). `NC1=NC(=O)C(c2ccccc2)O1` (stereo not given): the “viability change, negative = cytotoxic” value is 0.679% [at 35.3 µM] (inactive). In the case of `CC(Oc1ccc(Oc2ncc(C(F)(F)F)cc2Cl)cc1)C(=O)O` (stereo not given) it was -16.8% (inactive); in that of `Fc1ccc(C2(Cn3cncn3)OC2c2ccccc2Cl)cc1` (stereo not given), -9.22% (inactive); in that of `O=NN1CCN(N=O)CC1`, 4.7% (inactive). In the case of `Fc1cc(Br)ccc1CBr`, the “viability change, negative = cytotoxic” value is 6.19% [at 35.3 µM] (inactive).

For the compound `NC(=O)O`, the “viability change, negative = cytotoxic” value is -1.29% (inactive). In the case of `O=[N+]([O-])c1cc(Cl)c(Cl)c(Cl)c1`, the “viability change, negative = cytotoxic” value is -11.7% (inactive). In the case of `CCCSC(=O)N(CCC)CCC` it was 3.42% (inactive); in that of `NC(=O)c1cc([N+](=O)[O-])cc([N+](=O)[O-])c1`, 7.81% [at 35.3 µM] (inactive). In the case of `CN1C[C@@H](NS(=O)(=O)N(C)C)C[C@@H]2c3cccc4c3c(cn4C)C[C@H]21` it was 10.2% [at 35.3 µM] (inactive); in that of `CCOC(=O)C1(c2ccccc2)CCN(CCc2ccc(N)cc2)CC1`, -3.5% [at 35.3 µM] (inactive). In the case of `Cc1cc(C)nc(Nc2ccccc2)n1` it was -9.16% (inactive); in that of `Nc1cc(Cl)ccc1O`, 0.831% (inactive); in that of `COc1ccc(C(=O)N2CCCC2=O)cc1`, 11.8% [at 35.3 µM] (inactive). For `ClCCOCOCCCl`, the “viability change, negative = cytotoxic” value was 5.45% (inactive). For the compound `CC(=O)[C@H]1CC[C@H]2[C@@H]3CC[C@H]4C[C@H](O)CC[C@]4(C)[C@H]3C(=O)C[C@]12C`, the “viability change, negative = cytotoxic” value is -0.847% [at 35.3 µM] (inactive).

The record behind these values is PubChem BioAssay (Tox21).
